Out of some 5,500 compounds screened, about 2,000 (36%) were called active. Roughly 18% stayed inconclusive and do not appear here. No stated cut-off is given here; in the data, active means normalized growth mostly below about 0.91 (no sharp cut-off); inconclusive means no clear call, values can overlap the other calls; inactive means mostly above about 0.92. The list shows a part of the results.
Test: chemical genetic growth profiling, strain panel (AID 1159580);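 further: tested at 20 µM; growth read once vehicle control cultures reached saturation at 30 °C; 1 = growth at the plate median or of vehicle wells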
Settings: S. cerevisiae deletion strains, growth OD
[1] = locus YAL013W, strain DEP1, stronger effect = lower value
[2] = locus YMR263W, strain SAP30, stronger effect = lower value
[3] = locus YNL153C, strain GIM3, stronger effect = lower value

Measured: normalized growth

FC(F)(F)c1cc(CO[C@H]2CCCN[C@H]2c2ccccc2)cc(C(F)(F)F)c1
inactive: [1] 0.988 | locus YAL040C, strain CLN3, stronger effect = lower value 0.998 | locus YCL061C, strain MRC1 (second series), stronger effect = lower value 0.975 | locus YDR363W, strain ESC2, stronger effect = lower value 0.96 | locus YER002W, strain NOP16, stronger effect = lower value 1.04 | [2] 0.999 | locus YMR307W, strain GAS1, stronger effect = lower value 0.964 | locus YNL128W, strain TEP1, stronger effect = lower value 1.05 | [3] 0.823 | locus YNL175C, strain NOP13, stronger effect = lower value 1.04 | locus YNL197C, strain WHI3, stronger effect = lower value 1.07 | locus YNL224C, strain SQS1, stronger effect = lower value 1.03 | locus YOR083W, strain WHI5 (second series), stronger effect = lower value 0.913

Cn1c2c(c3c1CCCC3)CCCC2
inactive: [1] 0.995 | locus YBR229C, strain ROT2, stronger effect = lower value 1.03 | locus YCL061C, strain MRC1, stronger effect = lower value 1.01 | locus YDL101C, strain DUN1, stronger effect = lower value 0.974 | locus YDL134C, strain PPH21, stronger effect = lower value 1.02 | locus YDR150W, strain NUM1, stronger effect = lower value 1.02 | locus YEL061C, strain CIN8, stronger effect = lower value 0.988 | locus YGR078C, strain PAC10, stronger effect = lower value 1.01 | locus YHR030C, strain SLT2, stronger effect = lower value 1.01 | locus YHR087W, strain rtc3, stronger effect = lower value 0.992 | locus YJR043C, strain POL32, stronger effect = lower value 1.02 | locus YJR075W, strain HOC1, stronger effect = lower value 1.02 | locus YKL190W, strain CNB1, stronger effect = lower value 1.02 | locus YLR039C, strain RIC1, stronger effect = lower value 0.925 | locus YLR058C, strain SHM2 (second series), stronger effect = lower value 1.02 | locus YLR085C, strain ARP6, stronger effect = lower value 1 | locus YLR262C, strain YPT6, stronger effect = lower value 0.974 | locus YML094W, strain GIM5, stronger effect = lower value 0.972 | locus YMR219W, strain ESC1, stronger effect = lower value 1.02 | [2] 1 | locus YNL298W, strain CLA4 (second series), stronger effect = lower value 1.02 | locus YNL322C, strain KRE1, stronger effect = lower value 1.01 | locus YNR030W, strain Alg12, stronger effect = lower value 1.03 | locus YOL006C, strain TOP1, stronger effect = lower value 1 | locus YPL055C, strain LGE1, stronger effect = lower value 1.08 | locus YPL241C, strain CIN2, stronger effect = lower value 1.01 | locus YPR135W, strain CTF4, stronger effect = lower value 1.06
active: [3] 0.873
